Laboratory results taken from the supplement of paper PMC6522484.
± gives the standard deviation of the averaged measurements.

How the values were obtained:
[1] = system: DLD1; test: cell viability (CellTiter-Glo) relative to plate median (fraction of plate median); higher = more viable cells; settings: 5 µM; treatment time 24 h; reporter: 7TFP
In short: (§1)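 Colorectal cancer cell lines stably carrying lentiviral TCF/Wnt firefly luciferase reporters (7TFP or TCF4/Wnt) were plated in 384-well plates and, 24 h later, given library compounds at a final 5 µM for 24 h. Firefly luciferase or CellTiterGlo luminescence was read on parallel plates with a Tecan F500 reader. Each well's signal was normalised to the plate median in webcellHTS2 (additive, without log transformation). Values are the mean of two independent replicates.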

[2] = system: HCT116; test: as above; settings: 5 µM; treatment time 24 h; reporter: TCF4/Wnt
In short: as §1

[3] = system: SW480; test: as above; settings: 5 µM; treatment time 24 h; reporter: 7TFP
In short: as §1

[4] = system: DLD1; test: TCF/Wnt firefly luciferase reporter signal relative to plate median (fraction of plate median); higher = higher Wnt reporter signal; settings: 5 µM; treatment time 24 h; reporter: 7TFP
In short: as §1

[5] = system: SW480; test: as above; settings: 5 µM; treatment time 24 h; reporter: 7TFP
In short: as §1

Row | Structure (SMILES) | cell viability [1] | cell viability [2] | cell viability [3] | TCF/Wnt firefly luciferase reporter signal [4] | TCF/Wnt firefly luciferase reporter signal [5]
1 | CCN[C@@H]1C[C@H](N)[C@@H](O[C@H]2OC(CN)=CC[C@H]2N)[C@H](O)[C@H]1O[C@H]1OC[C@](C)(O)[C@H](NC)[C@H]1O | 0.992 ± 0.026 | 0.903 ± 0.052 | 0.978 ± 0.025 | 0.906 ± 0.15 | 0.953 ± 0.021
2 | C=C1[C@H]2CC[C@@]3(C)[C@H](c4ccoc4)OC(=O)C[C@]13O[C@H]1C[C@H](O)C(C)(C)[C@H](CC(=O)OC)[C@]12C [3-DEOXY-3beta-HYDROXYANGOLENSIC ACID METHYL ESTER] | 1.01 ± 0.061 | 0.958 ± 0.1 | 1.05 ± 0.11 | 1.06 ± 0.05 | 0.952 ± 0.035
3 | CC(C)C[C@@H]1NC(=O)CNC1=O [Cyclo(leucylglycyl)] | 0.991 ± 0.042 | 1.05 ± 0.057 | 0.949 ± 0.072 | 0.956 ± 0.028 | 0.935 ± 0.044
4 | C[C@@H]1CC2C3C[C@H](F)C4=CC(=O)C=C[C@]4(C)[C@@]3(F)[C@@H](O)C[C@]2(C)[C@@]1(O)C(=O)COC(=O)C(C)(C)C (stereo not given in full) | 1.01 ± 0.021 | 0.925 ± 0.039 | 1 ± 0.025 | 1.16 ± 0.064 | 1.085 ± 0.0071
5 | Nc1ccc(S(=O)(=O)Nc2ccc(Cl)nn2)cc1 | 1.06 ± 0.096 | 1.03 ± 0.035 | 1.08 ± 0.05 | 0.954 ± 0.028 | 1.09 ± 0.042
6 | Cc1cc(C(C)(C)C)c(O)c(C(C)(C)C)c1 | 0.926 ± 0.054 | 0.925 ± 0.057 | 1.004 ± 0.0092 | 1.04 ± 0.09 | 0.969 ± 0.011
7 | CS(C)(=O)=O | 1.01 ± 0.081 | 1.05 ± 0.071 | 0.962 ± 0.035 | 1.26 ± 0.071 | 1.05 ± 0.064
8 | CCN(CC)CCOC(=O)C(c1ccccc1)c1ccccc1 | 0.982 ± 0.068 | 0.972 ± 0.054 | 0.917 ± 0.036 | 0.904 ± 0.14 | 0.929 ± 0.0057
9 | COCC1=C(C(=O)OC(C)OC(=O)OC(C)C)N2C(=O)[C@@H](NC(=O)/C(=N\OC)c3csc(N)n3)[C@H]2SC1 (stereo not given in full) | 1.07 ± 0.085 | 1.09 ± 0.085 | 1.02 ± 0.028 | 1.01 ± 0.061 | 0.999 ± 0.059
10 | CC(=O)NCC(=O)c1c[nH]c2ccccc12 [N-Acetyl-beta-oxotryptamin] | 1.02 ± 0.048 | 0.983 ± 0.095 | 0.982 ± 0.013 | 1.11 ± 0.085 | 0.932 ± 0.052
11 | COc1ccc(C(=O)Oc2ccc(/C=N/NC(N)=O)cc2)cc1 [Anthramycin derivative (C16H15N3O4)] | 1.2 ± 0.2 | 0.991 ± 0.07 | 1.02 ± 0.071 | 0.938 ± 0.12 | 1.05 ± 0.028
12 | CC[C@H]1OC(=O)[C@H](C)[C@@H](O[C@H]2C[C@@](C)(OC)[C@@H](O)[C@H](C)O2)[C@H](C)[C@@H](O[C@@H]2O[C@H](C)C[C@H](N(C)C)[C@H]2O)[C@](C)(O)C[C@@H](C)/C(=N\OCOCCOC)[C@H](C)[C@@H](O)[C@]1(C)O | 1.03 ± 0.079 | 1.12 ± 0.26 | 1.12 ± 0.057 | 0.907 ± 0.13 | 1.03 ± 0.05
13 | C=C1c2c(Cl)ccc(O)c2C(=O)C2=C(O)[C@]3(O)C(=O)C(C(N)=O)=C(O)[C@@H](N(C)C)[C@@H]3[C@@H](O)[C@H]12.O=C(O)c1cc(S(=O)(=O)O)ccc1O | 1.05 ± 0.021 | 1.02 ± 0.042 | 1.005 ± 0.0071 | 1.05 ± 0.25 | 0.893 ± 0.062
14 | Nc1ncnc2c1ncn2[C@@H]1O[C@H](CO)[C@@H](O)[C@@H]1O | 0.9735 ± 0.0078 | 1.01 ± 0.021 | 0.975 ± 0.034 | 1.08 ± 0.064 | 1.05 ± 0.05
15 | CCCN(CCC)C(=O)C(CCC(=O)O)NC(=O)c1ccccc1 (stereo not given) | 0.921 ± 0.057 | 1.06 ± 0.035 | 0.904 ± 0.024 | 1.01 ± 0.024 | 1.06 ± 0.05
16 | CC1(C)C(=O)[C@H]2C[C@]3(O)C4=CC(=O)O[C@@H](c5ccoc5)[C@@]4(C)CCC3[C@](C)(C2=O)[C@H]1CC(=O)O (stereo not given in full) | 1.085 ± 0.0071 | 1.1 ± 0.064 | 1.05 ± 0.028 | 1.11 ± 0.099 | 0.972 ± 0.083
17 | Cc1cc(-c2ncc(CC(=O)Nc3ccc(-c4cnccn4)cn3)cc2C)ccn1 | 0.974 ± 0.052 | 0.975 ± 0.032 | 0.914 ± 0.0028 | 0.921 ± 0.042 | 0.847 ± 0.21
18 | O=C(Cc1cccs1)N[C@@H]1C(=O)N2C(C(=O)[O-])=C(C[n+]3ccccc3)CS[C@H]12 | 0.979 ± 0.073 | 0.944 ± 0.057 | 1.01 | 0.9975 ± 0.0035 | 0.889 ± 0.0057
19 | CCN(CC)CCOCCOC(=O)C1(c2ccccc2)CCCC1 | 1.03 ± 0.13 | 0.887 ± 0.1 | 0.916 ± 0.013 | 1.12 ± 0.16 | 1.04 ± 0.028
20 | O[C@H]1[C@H](O)[C@@H](O)[C@H](O)[C@@H](O)[C@H]1O | 0.938 ± 0.03 | 0.922 ± 0.097 | 0.931 ± 0.0057 | 1.12 ± 0.042 | 1.07 ± 0.035
21 | CC(NCCc1ccc(O)cc1)C(O)c1ccc(O)cc1 (stereo not given) | 0.914 ± 0.1 | 0.929 ± 0.1 | 0.933 ± 0.056 | 0.981 ± 0.07 | 0.913 ± 0.027
22 | O=C1NC(Cc2ccc(O)cc2)C(=O)N2CCCC12 (stereo not given) [cyclo(prolyltyrosyl)] | 0.9655 ± 0.0021 | 0.95 ± 0.023 | 1.025 ± 0.0071 | 0.998 ± 0.2 | 0.887 ± 0.05
23 | Cc1ccnc(NS(=O)(=O)c2ccc(N)cc2)n1 | 0.968 ± 0.059 | 0.974 ± 0.052 | 0.953 ± 0.04 | 0.924 ± 0.019 | 0.929 ± 0.1
24 | CC/C(=C(/CC)c1ccc(O)cc1)c1ccc(O)cc1 | 0.959 ± 0.072 | 0.845 ± 0.021 | 0.982 ± 0.11 | 1.06 ± 0.18 | 1.13 ± 0.028
25 | Nc1cc(-c2ccncc2)c[nH]c1=O | 1.03 ± 0.042 | 0.99 ± 0.057 | 0.928 | 0.903 ± 0.032 | 0.94 ± 0.054
26 | CN1CCOC(c2ccccc2)c2ccccc2C1 (stereo not given) | 0.915 ± 0.048 | 0.997 ± 0.1 | 1 ± 0.014 | 0.9875 ± 0.0035 | 0.883 ± 0.12
27 | CC(C)CCC[C@@H](C)[C@H]1CC[C@H]2[C@@H]3CC=C4CC(=O)CC[C@]4(C)[C@H]3CC[C@]12C | 1 ± 0.026 | 1.015 ± 0.0071 | 1.03 ± 0.048 | 0.979 ± 0.13 | 0.974 ± 0.19
28 | C[C@@H]([C@H]1OC(C)(C)[C@@H](O)[C@H]1O)[C@@H]1CC[C@]2(C)C3=CC[C@H]4C(C)(C)C(=O)CC[C@]4(C)[C@H]3CC[C@@]12C | 1.1 ± 0.19 | 0.998 ± 0.1 | 1.07 ± 0.042 | 1.01 ± 0.084 | 0.884 ± 0.065
29 | O=C(O)c1ccccc1 | 1.06 ± 0.096 | 1.02 ± 0.021 | 1.02 ± 0.014 | 1.12 ± 0.071 | 0.951 ± 0.037
